SMILES strings stand for the structures. Records with an inconclusive call do not appear. Calls of active or inactive are those of the source. The calls were made as follows, unless noted: active = hit-call score of the fitted dose curve at least 0.9, where 1 is the maximum; inconclusive = response in the unintended direction; inactive = score below 0.9.

Test [1] in a line: ATG_TGFb_CIS: Attagene CIS-FACTORIAL HepG2 Assay for human Transforming Growth Factor (TGF) (AID 2282967; active = hit-call score of the fitted dose curve at least 0.9, where 1 is the maximum; inactive = score below 0.9). Conditions: HepG2 Attagene CIS TGFb reporter, mRNA transcription; actives raise or lower the signal. In outline: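 Bidirectional fitting relative to DMSO gave the endpoint. Underlying data: reporter mRNA from HepG2 cells carrying transiently transfected cis-regulated reporter constructs, harvested 24 h after dosing and analyzed by RT-PCR and capillary electrophoresis.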

A short description of test [2]: ATG_VDRE_CIS: Attagene CIS-FACTORIAL HepG2 Assay for human Vitamin D Receptor Element (VDRE) (AID 2282968; active = hit-call score of the fitted dose curve at least 0.9, where 1 is the maximum; inactive = score below 0.9). Conditions: HepG2 VDRE cis-reporter transcription, actives raise or lower the signal. In outline:
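Transfected HepG2 reporter cells, chemical treatment 24 h. RNA isolated, cDNA amplified with reporter-specific primers, products analysed by capillary electrophoresis. Endpoint fitted in both directions versus DMSO.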

Test [3] concerns the target Estrogen receptor (Homo sapiens) (UniProt P03372). Briefly: ATG_ERa_TRANS: Attagene TRANS-FACTORIAL HepG2 Assay for human Estrogen Receptor alpha (ERa) (AID 2282970). The settings on record: HepG2 Attagene TRANS ERa GAL4 reporter, mRNA. The method in brief:
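Reporter transcripts were measured 24 h after dosing by RT-PCR with fluorescent primer extension and capillary electrophoresis. The system is transiently transfected HepG2 expressing exogenous NR-Gal4 chimeras driving GAL4-UAS reporters; DMSO is the baseline.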

The target of test [4] is X-box-binding protein 1 (Homo sapiens) (UniProt P17861). Kind of test: ATG_Xbp1_CIS: Attagene CIS-FACTORIAL HepG2 Assay for human X-box Binding Protein 1 (XBP1) (AID 2282972; active = hit-call score of the fitted dose curve at least 0.9, where 1 is the maximum; inactive = score below 0.9). The settings on record: HepG2 XBP1 cis-element reporter, Attagene multiplex; actives raise or lower the signal. In outline: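 Human hepatoma HepG2, cis-element reporter system, 24 h treatment; mRNA quantified by RT-PCR/CE fluorescence; fit relative to DMSO.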
Sequence of X-box-binding protein 1 (Homo sapiens) (P17861 whole entry, looked up): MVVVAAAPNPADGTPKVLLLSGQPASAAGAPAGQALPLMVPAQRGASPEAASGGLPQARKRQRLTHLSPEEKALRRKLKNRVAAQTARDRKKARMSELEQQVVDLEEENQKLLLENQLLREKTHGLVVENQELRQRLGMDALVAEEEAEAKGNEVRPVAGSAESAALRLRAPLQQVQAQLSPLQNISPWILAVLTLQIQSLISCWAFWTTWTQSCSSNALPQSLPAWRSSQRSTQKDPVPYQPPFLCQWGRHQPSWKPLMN

Test [5] has as its target Androgen receptor (Homo sapiens) (UniProt P10275). Briefly: ATG_AR_TRANS: Attagene TRANS-FACTORIAL HepG2 Assay for human Androgen Receptor (AR) (AID 2282973). Conditions: HepG2 Attagene TRANS-FACTORIAL AR reporter transcription. The method in brief: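 Transcriptional activity of an exogenous AR–Gal4 fusion read as GAL4-UAS reporter transcript levels in transfected human HepG2 cells after 24 h dosing. Detection via RT-PCR, 6-FAM labelling, HpaI digest and capillary electrophoresis; increase over DMSO baseline.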

Test [6] addresses Bile acid receptor (Homo sapiens) (UniProt Q96RI1). Kind of test: ATG_FXR_TRANS: Attagene TRANS-FACTORIAL HepG2 Assay for Farnesoid X Receptor (FXR) (AID 2282979).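 Also: hits raise reporter mRNA above DMSO so AC50 marks FXR activation.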 The settings on record: HepG2 Attagene TRANS FXR-GAL4 reporter transcription. The method in brief: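 Reporter transcripts from transfected HepG2 cells were measured 24 h after dosing, using RT-PCR with capillary electrophoresis of 6-FAM-labelled fragments. The read-out reflects activity of exogenous FXR-Gal4 chimera on GAL4-UAS units, with induction relative to DMSO.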

The nature of test [7]: ATG_M_06_TRANS: Attagene TRANS-FACTORIAL HepG2 Assay for M06 Transcription Factor (Internal Marker) (AID 2282983). The settings on record: HepG2 Attagene TRANS M06 internal marker reporter. The method in brief:
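Background-control reporter readout: after 24 h chemical exposure of transiently transfected HepG2 (GAL4-UAS reporter units), mRNA quantified by RT-PCR with fluorescent labeling and capillary electrophoresis. Gain-of-signal fitting against DMSO baseline.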

Test [8] can be described thus: ATG_M_32_TRANS: Attagene TRANS-FACTORIAL HepG2 Assay for M32 Transcription Factor (Internal Marker) (AID 2282984).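 Also: transcript level of a background control reporter unit measured by RT-PCR and capillary electrophoresis.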 Conditions: HepG2 Attagene TRANS M32 internal marker reporter. In outline: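 Fluorescence-detected mRNA induction, HepG2 liver cells, 24 h after dosing. Multiple GAL4-UAS reporter units introduced by transient transfection; background-control endpoint analysed for gain of signal against DMSO.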

The target of test [9] is Transcriptional activator Myb (Homo sapiens) (UniProt P10242). Briefly: ATG_Myb_CIS: Attagene CIS-FACTORIAL HepG2 Assay for human Myeloblastosis (Myb) Proto-Oncogene Transcription Factor (AID 2282986; active = hit-call score of the fitted dose curve at least 0.9, where 1 is the maximum; inactive = score below 0.9). Conditions: HepG2 Attagene CIS-FACTORIAL Myb reporter transcription; actives raise or lower the signal. In outline:
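HepG2, transient MRTU transfection (cis-element promoters, endogenous TF activity), 24 h compound exposure. Readout: reporter mRNA via RT-PCR, 6-FAM labeling, HpaI digest, capillary electrophoresis. Gain/loss fit vs DMSO.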

The target of test [10] is Nuclear respiratory factor 1 (Homo sapiens) (UniProt Q16656). Kind of test: ATG_NRF1_CIS: Attagene CIS-FACTORIAL HepG2 Assay for human Nuclear Respiratory Factor 1 (NRF1) Orphan Gene (AID 2282987; active = hit-call score of the fitted dose curve at least 0.9, where 1 is the maximum; inactive = score below 0.9). Conditions: HepG2 NRF1 cis-element reporter, Attagene multiplex; actives raise or lower the signal. The method in brief:
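Endogenous NRF1-driven reporter transcription measured in transiently transfected human HepG2 liver cells. Readout: reporter mRNA by RT-PCR and capillary electrophoresis with fluorescence detection, 24 h post-dosing. Gain or loss of signal fitted relative to DMSO baseline.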

Test [11] concerns the target Glucocorticoid receptor (Homo sapiens) (UniProt P04150). Briefly: ATG_GR_TRANS: Attagene TRANS-FACTORIAL HepG2 Assay for human Glucocorticoid Receptor (GR) (AID 2282978).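 Also: activators score as hits since higher reporter transcript over DMSO is fitted.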 Conditions: HepG2 Attagene TRANS GR reporter, mRNA transcription. In outline: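 Transient MRTU transfection of HepG2 (GAL4-UAS reporters, exogenous NR-GAL4 chimeras), 24 h dosing. Readout: reporter transcript via RT-PCR + capillary electrophoresis fluorescence. Positive direction vs DMSO baseline.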

The target in test [12] is Oxysterols receptor LXR-alpha (Homo sapiens) (UniProt Q13133). Kind of test: ATG_LXRa_TRANS: Attagene TRANS-FACTORIAL HepG2 Assay for human Liver X Receptor alpha (LXRa) (AID 2282980). Conditions: HepG2 Attagene TRANS reporter, LXRa transactivation. In outline:
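Chemical-induced reporter mRNA measured by RT-PCR with fluorescent labelling and capillary electrophoresis after 24 h dosing of transiently transfected HepG2 cells expressing exogenous NR-Gal4 chimeras; increases scored against DMSO baseline.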

In test [13] the target is Oxysterols receptor LXR-beta (Homo sapiens) (UniProt P55055). Kind of test: ATG_LXRb_TRANS: Attagene TRANS-FACTORIAL HepG2 Assay for human Liver X Receptor beta (LXRb) (AID 2282981). Conditions: HepG2 Attagene TRANS GAL4-LXRb reporter, mRNA. The method in brief: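 Liver-derived HepG2 cells transfected with Gal4-responsive reporters were dosed for 24 h. Activation was scored as rise in reporter mRNA, by RT-PCR and capillary electrophoresis, above DMSO baseline.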

The target of test [14] is Steroid hormone receptor ERR1 (Homo sapiens) (UniProt P11474). Briefly: ATG_ERRa_TRANS: Attagene TRANS-FACTORIAL HepG2 Assay for human Estrogen-Related Receptor alpha (ERRa) (AID 2282971). The settings on record: HepG2 Attagene TRANS reporter, ERRa transactivation. In outline:
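Reporter transcripts from ERRa-Gal4 chimera activity measured in transiently transfected human HepG2 cells 24 hours after dosing, using RT-PCR with 6-FAM primer extension, HpaI digestion and capillary electrophoresis; DMSO is baseline.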

In test [15] the target is Nuclear receptor subfamily 4 group A member 2 (Homo sapiens) (UniProt P43354). Briefly: ATG_NURR1_TRANS: Attagene TRANS-FACTORIAL HepG2 Assay for human Nuclear Receptor Related Protein 1 (NURR1) (AID 2282985). Conditions: HepG2 Attagene TRANS reporter, mRNA readout. In outline: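 Chimeric NR-Gal4 proteins were expressed in human HepG2 cells bearing GAL4-UAS reporter units, and induced reporter mRNA was quantified 24 h post-dosing by RT-PCR and capillary electrophoresis.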

The nature of test [16]: ATG_M_19_TRANS: Attagene TRANS-FACTORIAL HepG2 Assay for M19 Transcription Factor (Internal Marker) (AID 2282974). The settings on record: HepG2 Attagene TRANS-FACTORIAL M19 internal marker reporter. The method in brief: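 24 h chemical exposure of transiently transfected HepG2 (MRTU library). RNA → oligo(dT) RT → PCR → 6-FAM labelling → HpaI cut → CE fluorescence. Positive-direction fit vs DMSO baseline; background internal-marker readout.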

Test [17] is described as follows: ATG_GAL4_TRANS: Attagene TRANS-FACTORIAL HepG2 Assay for GAL4 (Internal Marker) (AID 2282976). Conditions: HepG2 Attagene TRANS GAL4 internal marker reporter. In outline: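 In transfected human HepG2 liver cells dosed 24 h, GAL4 reporter mRNA serves as a baseline marker. Detection by RT-PCR with fluorescent capillary electrophoresis, activity fitted upward relative to DMSO.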

In test [18] the target is Estrogen-related receptor gamma (Homo sapiens) (UniProt P62508). Kind of test: ATG_ERRg_TRANS: Attagene TRANS-FACTORIAL HepG2 Assay for human Estrogen-Related Receptor gamma (ERRg) (AID 2282977).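 Also: hits increase reporter signal over DMSO so potencies reflect activators.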 Conditions: HepG2 Attagene TRANS reporter, ERRg transactivation. The method in brief: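 Exogenous NR-Gal4 chimera activity was assessed in HepG2 cells bearing transfected GAL4-UAS reporters. After 24 h dosing, total RNA underwent RT-PCR, fluorescent primer extension and HpaI digestion before capillary electrophoresis, with gain of signal scored against DMSO.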

Test [19] deals with Hepatocyte nuclear factor 4-alpha (Homo sapiens) (UniProt P41235). Briefly: ATG_HNF4a_TRANS: Attagene TRANS-FACTORIAL HepG2 Assay for human Hepatocyte Nuclear Factor 4 alpha (HNF4a) (AID 2282982). Conditions: HepG2 HNF4a transactivation reporter, mRNA readout. The method in brief:
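Using HepG2 liver cells transfected with GAL4-UAS reporter units, chemical-induced mRNA increases were assessed after 24 hours. Fluorescent RT-PCR fragments were separated by capillary electrophoresis and compared with DMSO negative controls.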

Sequence of Glucocorticoid receptor (Homo sapiens) (P04150 whole entry, looked up, the tested form may be a part): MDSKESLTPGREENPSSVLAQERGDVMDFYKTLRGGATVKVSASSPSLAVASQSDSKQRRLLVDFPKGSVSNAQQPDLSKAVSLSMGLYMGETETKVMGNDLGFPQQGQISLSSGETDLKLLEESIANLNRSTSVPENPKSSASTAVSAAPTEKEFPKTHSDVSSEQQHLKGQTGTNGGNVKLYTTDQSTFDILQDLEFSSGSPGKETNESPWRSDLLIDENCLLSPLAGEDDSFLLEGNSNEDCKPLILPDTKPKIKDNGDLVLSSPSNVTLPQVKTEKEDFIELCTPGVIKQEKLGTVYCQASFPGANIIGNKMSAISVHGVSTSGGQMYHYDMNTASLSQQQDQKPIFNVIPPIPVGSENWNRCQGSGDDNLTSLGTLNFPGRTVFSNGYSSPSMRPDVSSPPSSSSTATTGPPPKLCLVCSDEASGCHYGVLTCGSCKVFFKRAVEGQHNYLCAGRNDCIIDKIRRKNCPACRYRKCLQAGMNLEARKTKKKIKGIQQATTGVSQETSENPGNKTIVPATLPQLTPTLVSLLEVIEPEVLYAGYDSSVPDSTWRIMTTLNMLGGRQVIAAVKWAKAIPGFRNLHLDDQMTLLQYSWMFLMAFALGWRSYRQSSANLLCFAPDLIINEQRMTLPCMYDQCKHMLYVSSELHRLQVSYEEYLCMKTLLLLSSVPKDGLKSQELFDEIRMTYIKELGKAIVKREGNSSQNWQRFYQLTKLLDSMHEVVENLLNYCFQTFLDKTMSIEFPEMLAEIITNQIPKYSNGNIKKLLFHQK
Sequence of Bile acid receptor (Homo sapiens) (Q96RI1 whole entry, looked up, the tested form may be a part): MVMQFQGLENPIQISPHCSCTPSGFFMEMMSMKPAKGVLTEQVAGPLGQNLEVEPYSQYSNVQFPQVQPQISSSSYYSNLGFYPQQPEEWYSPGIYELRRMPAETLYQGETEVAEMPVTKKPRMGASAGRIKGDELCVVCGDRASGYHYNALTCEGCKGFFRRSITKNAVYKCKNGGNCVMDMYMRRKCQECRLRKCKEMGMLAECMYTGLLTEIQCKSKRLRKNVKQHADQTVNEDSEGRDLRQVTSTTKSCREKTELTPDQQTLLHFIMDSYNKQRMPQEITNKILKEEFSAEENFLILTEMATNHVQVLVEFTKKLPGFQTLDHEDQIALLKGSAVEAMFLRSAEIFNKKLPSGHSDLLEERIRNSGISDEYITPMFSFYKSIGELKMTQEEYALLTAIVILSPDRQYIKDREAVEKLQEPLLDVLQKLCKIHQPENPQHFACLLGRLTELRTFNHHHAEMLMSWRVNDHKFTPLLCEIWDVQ
Sequence of Transcriptional activator Myb (Homo sapiens) (P10242 whole entry, looked up): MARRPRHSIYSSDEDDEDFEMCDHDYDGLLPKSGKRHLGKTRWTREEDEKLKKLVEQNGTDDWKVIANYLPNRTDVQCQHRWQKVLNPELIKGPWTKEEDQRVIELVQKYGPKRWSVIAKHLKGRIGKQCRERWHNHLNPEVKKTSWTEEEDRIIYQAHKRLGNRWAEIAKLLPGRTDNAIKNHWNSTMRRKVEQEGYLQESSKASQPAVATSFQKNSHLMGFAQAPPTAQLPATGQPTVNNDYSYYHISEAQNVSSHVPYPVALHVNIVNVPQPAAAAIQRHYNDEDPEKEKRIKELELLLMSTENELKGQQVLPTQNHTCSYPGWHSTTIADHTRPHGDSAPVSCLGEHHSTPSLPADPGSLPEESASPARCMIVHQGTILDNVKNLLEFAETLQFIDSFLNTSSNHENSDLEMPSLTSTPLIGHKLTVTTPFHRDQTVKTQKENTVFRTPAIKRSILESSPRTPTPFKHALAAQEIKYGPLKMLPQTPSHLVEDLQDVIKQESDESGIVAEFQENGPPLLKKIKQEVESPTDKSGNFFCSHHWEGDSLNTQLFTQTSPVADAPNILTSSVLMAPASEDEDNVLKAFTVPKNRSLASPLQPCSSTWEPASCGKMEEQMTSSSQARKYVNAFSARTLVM
Sequence of Nuclear respiratory factor 1 (Homo sapiens) (Q16656 whole entry, looked up): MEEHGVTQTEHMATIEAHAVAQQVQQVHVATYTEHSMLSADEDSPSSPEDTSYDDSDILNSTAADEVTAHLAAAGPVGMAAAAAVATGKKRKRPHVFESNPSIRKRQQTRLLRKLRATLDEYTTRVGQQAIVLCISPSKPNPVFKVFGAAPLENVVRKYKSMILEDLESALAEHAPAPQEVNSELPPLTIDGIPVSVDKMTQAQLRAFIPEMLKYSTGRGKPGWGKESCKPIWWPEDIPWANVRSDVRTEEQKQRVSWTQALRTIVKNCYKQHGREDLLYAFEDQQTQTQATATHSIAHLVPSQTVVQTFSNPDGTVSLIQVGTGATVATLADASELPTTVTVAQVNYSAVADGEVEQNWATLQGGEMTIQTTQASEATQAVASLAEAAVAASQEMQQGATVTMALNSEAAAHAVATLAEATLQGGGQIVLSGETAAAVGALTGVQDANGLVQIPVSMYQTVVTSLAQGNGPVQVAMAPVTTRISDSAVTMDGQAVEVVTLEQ
Sequence of Estrogen receptor (Homo sapiens) (P03372 whole entry, looked up, the tested form may be a part): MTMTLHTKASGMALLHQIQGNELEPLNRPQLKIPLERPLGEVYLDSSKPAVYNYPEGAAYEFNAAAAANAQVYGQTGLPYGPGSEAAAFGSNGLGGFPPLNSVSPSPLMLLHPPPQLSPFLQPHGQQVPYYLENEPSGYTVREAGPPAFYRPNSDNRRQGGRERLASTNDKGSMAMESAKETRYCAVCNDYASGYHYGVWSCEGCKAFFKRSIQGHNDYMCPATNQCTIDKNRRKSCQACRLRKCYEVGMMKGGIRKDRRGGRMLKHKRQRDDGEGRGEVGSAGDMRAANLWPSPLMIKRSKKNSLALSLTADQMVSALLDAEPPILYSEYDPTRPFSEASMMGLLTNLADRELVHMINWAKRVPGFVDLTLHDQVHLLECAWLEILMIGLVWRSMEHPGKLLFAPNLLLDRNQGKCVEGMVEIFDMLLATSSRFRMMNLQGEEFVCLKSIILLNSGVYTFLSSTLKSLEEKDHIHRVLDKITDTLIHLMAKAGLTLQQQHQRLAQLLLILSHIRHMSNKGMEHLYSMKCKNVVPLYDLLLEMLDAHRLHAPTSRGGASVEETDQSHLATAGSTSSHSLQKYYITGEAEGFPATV
Sequence of Oxysterols receptor LXR-alpha (Homo sapiens) (Q13133 whole entry, looked up, the tested form may be a part): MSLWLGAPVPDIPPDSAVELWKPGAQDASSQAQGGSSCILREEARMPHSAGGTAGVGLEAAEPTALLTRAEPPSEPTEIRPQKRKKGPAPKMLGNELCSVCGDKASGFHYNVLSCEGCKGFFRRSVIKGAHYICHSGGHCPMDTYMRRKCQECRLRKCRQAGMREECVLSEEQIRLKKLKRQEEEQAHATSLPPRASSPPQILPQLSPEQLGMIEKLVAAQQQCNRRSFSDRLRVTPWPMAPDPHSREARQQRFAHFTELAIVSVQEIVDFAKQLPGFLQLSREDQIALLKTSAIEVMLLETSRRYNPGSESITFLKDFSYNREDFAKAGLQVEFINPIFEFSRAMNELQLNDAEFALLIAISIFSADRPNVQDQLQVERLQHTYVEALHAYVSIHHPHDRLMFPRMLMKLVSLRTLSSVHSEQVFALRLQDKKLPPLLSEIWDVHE
Sequence of Androgen receptor (Homo sapiens) (P10275 whole entry, looked up, the tested form may be a part): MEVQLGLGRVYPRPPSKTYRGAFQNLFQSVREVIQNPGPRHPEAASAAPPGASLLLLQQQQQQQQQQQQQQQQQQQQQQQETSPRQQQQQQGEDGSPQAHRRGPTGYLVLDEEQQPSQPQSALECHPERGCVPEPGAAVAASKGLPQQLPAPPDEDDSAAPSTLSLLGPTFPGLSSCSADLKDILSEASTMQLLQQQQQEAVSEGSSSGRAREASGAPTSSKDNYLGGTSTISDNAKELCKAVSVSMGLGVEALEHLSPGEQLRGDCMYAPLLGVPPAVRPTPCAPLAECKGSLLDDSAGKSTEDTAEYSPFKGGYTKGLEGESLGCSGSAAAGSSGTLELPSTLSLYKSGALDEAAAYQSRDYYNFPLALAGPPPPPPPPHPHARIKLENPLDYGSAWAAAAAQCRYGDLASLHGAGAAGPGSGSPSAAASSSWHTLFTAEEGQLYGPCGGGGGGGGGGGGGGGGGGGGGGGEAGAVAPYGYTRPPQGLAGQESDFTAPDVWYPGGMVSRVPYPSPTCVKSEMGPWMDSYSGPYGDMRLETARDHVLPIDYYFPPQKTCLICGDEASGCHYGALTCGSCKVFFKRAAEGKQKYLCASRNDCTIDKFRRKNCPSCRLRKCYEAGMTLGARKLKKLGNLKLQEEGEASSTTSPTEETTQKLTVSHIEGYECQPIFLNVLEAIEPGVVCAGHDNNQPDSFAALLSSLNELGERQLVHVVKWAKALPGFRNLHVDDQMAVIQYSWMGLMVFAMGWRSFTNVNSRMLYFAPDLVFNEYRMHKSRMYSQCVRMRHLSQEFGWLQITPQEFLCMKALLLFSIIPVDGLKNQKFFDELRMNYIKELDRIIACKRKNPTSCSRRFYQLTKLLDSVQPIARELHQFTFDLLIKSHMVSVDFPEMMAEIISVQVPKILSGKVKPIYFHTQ

As for `O=S1(=O)OC(c2cc(Br)c(O)c(Br)c2)(c2cc(Br)c(O)c(Br)c2)c2ccccc21`, the result in test [1], in [2], in test [3], in test [4], in test [5] and in [6] was inactive. Besides, the call in test [7], in [8], in [9] and in test [10] was inactive.
As usually defined, the AC50 is the concentration at which the activity in the assay is half-maximal. For `CCCCCCCCCCCCN(C)C`, the compound was called inactive in test [1], in [3], in test [11], in test [6], in [12] and in [13]. Further, the result in test [7] and in test [9] was inactive. The results for the AC50 in test [2], in test [4] and in [10] were 33.4 µM (active), 53.9 µM (active) and 54.2 µM (active), respectively.
`CCOP(=O)(OCC)SCCSCC`: the compound was classed as inactive in test [1], in test [2], in [3], in test [14], in test [4] and in [12]. For the same compound, the outcome in test [7], in test [8], in test [15], in [9] and in test [10] was inactive.
In the case of `CCN(N=O)C(N)=O`, the call in [1], in [2], in test [3], in [4], in test [16] and in test [17] was inactive. Further, the result in test [11], in [6], in test [12], in test [8], in [9] and in test [10] was inactive.
As for `C=CCOC(F)(C(F)(F)F)C(F)(F)F`, the compound was classed as inactive in [1], in [2], in test [14], in test [4], in test [5] and in test [17]. The outcome in [18], in test [11], in test [6], in test [12], in test [19] and in test [7] was inactive. Moreover, the compound was classed as inactive in [9] and in [10].
